According to PubChem BioAssay (NCI):
This is part of a sample that, as a whole, favours compounds with a hit. Of some 83,000 tested, about 20% had one in any assay.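 In brief: 96-well plates, 48 h treatment, single concentration, percent growth endpoint.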 The source made the active and inactive calls. Rule for the calls: active = growth percent below 10; inactive = the rest.

What was measured:
Assay in all cases: NCI-60 one-dose screen, 48 h (100 = growth as untreated, 0 = no growth, -100 = all killed)
Conditions in all cases: 10 µM unless noted
SK-MEL-2 melanoma = system: SK-MEL-2 melanoma
EKVX NSCLC = system: EKVX NSCLC
SN12C renal = system: SN12C renal
UO-31 renal = system: UO-31 renal
TK-10 renal = system: TK-10 renal
ACHN renal = system: ACHN renal
CAKI-1 renal = system: CAKI-1 renal
A498 renal = system: A498 renal
CCRF-CEM leukemia = system: CCRF-CEM leukemia
MOLT-4 leukemia = system: MOLT-4 leukemia
SR leukemia = system: SR leukemia
RPMI-8226 leukemia = system: RPMI-8226 leukemia
OVCAR-8 ovarian = system: OVCAR-8 ovarian
OVCAR-5 ovarian = system: OVCAR-5 ovarian
OVCAR-4 ovarian = system: OVCAR-4 ovarian
SK-OV-3 ovarian = system: SK-OV-3 ovarian
IGROV1 ovarian = system: IGROV1 ovarian
OVCAR-3 ovarian = system: OVCAR-3 ovarian
HS 578T breast = system: HS 578T breast
NCI/ADR-RES ovarian = system: NCI/ADR-RES ovarian

Measured: growth

NS(=O)(=O)c1ccc(Nc2nc(SCc3ccccc3)nc3ccccc23)cc1
inactive: SK-MEL-2 melanoma 92.4% | EKVX NSCLC 77.7% | SN12C renal 65.1% | UO-31 renal 46.9% | TK-10 renal 81.5% | ACHN renal 62% | CAKI-1 renal 49.1% | A498 renal 48.5% | CCRF-CEM leukemia 41.8% | MOLT-4 leukemia 43.9% | SR leukemia 33.6% | RPMI-8226 leukemia 32.8% | OVCAR-8 ovarian 60.6% | OVCAR-5 ovarian 83.3% | OVCAR-4 ovarian 58% | SK-OV-3 ovarian 91.3% | IGROV1 ovarian 90.9% | OVCAR-3 ovarian 84.7% | HS 578T breast 62.2% | NCI/ADR-RES ovarian 102%

NS(=O)(=O)c1ccc(-n2cc(CN3CCCCC3)nn2)cc1
inactive: SK-MEL-2 melanoma 109% | EKVX NSCLC 101% | SN12C renal 100% | UO-31 renal 82.2% | TK-10 renal 102% | ACHN renal 107% | CAKI-1 renal 92.6% | A498 renal 93.6% | CCRF-CEM leukemia 108% | MOLT-4 leukemia 98.5% | SR leukemia 93.7% | RPMI-8226 leukemia 107% | OVCAR-8 ovarian 105% | OVCAR-5 ovarian 105% | OVCAR-4 ovarian 105% | SK-OV-3 ovarian 122% | IGROV1 ovarian 104% | OVCAR-3 ovarian 113% | HS 578T breast 100% | NCI/ADR-RES ovarian 109%

Nc1ncc(-c2ccc3ncnc(Nc4cccc(Cl)c4F)c3c2)cn1
active: TK-10 renal -2.85% | A498 renal -10.7% | SK-OV-3 ovarian 0%
inactive: SK-MEL-2 melanoma 95.3% | EKVX NSCLC 11.7% | SN12C renal 50.9% | UO-31 renal 34.6% | ACHN renal 25.3% | CAKI-1 renal 38% | CCRF-CEM leukemia 65.6% | MOLT-4 leukemia 72.3% | SR leukemia 66.3% | RPMI-8226 leukemia 47.6% | OVCAR-8 ovarian 64.3% | OVCAR-5 ovarian 47.8% | OVCAR-4 ovarian 69.5% | IGROV1 ovarian 11.4% | OVCAR-3 ovarian 57.2% | HS 578T breast 35% | NCI/ADR-RES ovarian 59.3%

O=C(CN1CCN(c2cc(=O)[nH]c3ccc(F)cc23)CC1)Nc1ccc(Cl)cc1
inactive: SK-MEL-2 melanoma 66.2% | EKVX NSCLC 69.9% | SN12C renal 60.8% | UO-31 renal 75.2% | TK-10 renal 62.2% | ACHN renal 57% | CAKI-1 renal 72.6% | A498 renal 54.9% | CCRF-CEM leukemia 98.2% | MOLT-4 leukemia 92.4% | SR leukemia 84.3% | RPMI-8226 leukemia 104% | OVCAR-8 ovarian 33.3% | OVCAR-5 ovarian 86.2% | OVCAR-4 ovarian 29.7% | SK-OV-3 ovarian 65.1% | IGROV1 ovarian 67.1% | OVCAR-3 ovarian 60.5% | HS 578T breast 34.6% | NCI/ADR-RES ovarian 76%

O=C(CSc1nc2ccccc2c(=O)n1-c1ccccc1)Nc1ccc(-c2nc3ccc([N+](=O)[O-])cc3[nH]2)cc1
inactive: SK-MEL-2 melanoma 89.5% | EKVX NSCLC 93.5% | SN12C renal 72.4% | UO-31 renal 76.9% | TK-10 renal 127% | ACHN renal 88.2% | CAKI-1 renal 78.2% | A498 renal 77.8% | CCRF-CEM leukemia 22.1% | MOLT-4 leukemia 20.4% | SR leukemia 20.9% | RPMI-8226 leukemia 67.2% | OVCAR-8 ovarian 75.5% | OVCAR-5 ovarian 86.1% | OVCAR-4 ovarian 88.6% | SK-OV-3 ovarian 106% | IGROV1 ovarian 57.9% | OVCAR-3 ovarian 63.6% | HS 578T breast 77.1% | NCI/ADR-RES ovarian 75.3%

O=C1[C@H]2Cc3c([nH]c4ccccc34)[C@@H](c3ccc(Cl)cc3)N2C(=O)CN1C1CCN(Cc2ccccc2)CC1
inactive: SK-MEL-2 melanoma 84.7% | EKVX NSCLC 41.3% | SN12C renal 45.9% | UO-31 renal 26.4% | TK-10 renal 82.3% | ACHN renal 40.6% | CAKI-1 renal 38% | A498 renal 74.8% | CCRF-CEM leukemia 43.3% | MOLT-4 leukemia 27.1% | SR leukemia 10.4% | RPMI-8226 leukemia 17% | OVCAR-8 ovarian 72.7% | OVCAR-5 ovarian 74.8% | OVCAR-4 ovarian 49.1% | SK-OV-3 ovarian 79.7% | IGROV1 ovarian 33.5% | OVCAR-3 ovarian 47.7% | HS 578T breast 68.1% | NCI/ADR-RES ovarian 51.3%

N#Cc1c(-c2cccs2)cc(-c2cnccn2)nc1SCC(=O)Nc1ccc(Br)cc1
inactive: SK-MEL-2 melanoma 106% | EKVX NSCLC 57.6% | SN12C renal 87.7% | UO-31 renal 58.4% | TK-10 renal 83% | ACHN renal 64.5% | CAKI-1 renal 64.4% | CCRF-CEM leukemia 83.4% | MOLT-4 leukemia 89.5% | SR leukemia 79.5% | RPMI-8226 leukemia 99.5% | OVCAR-8 ovarian 94.6% | OVCAR-5 ovarian 86.7% | OVCAR-4 ovarian 73.8% | SK-OV-3 ovarian 97.6% | IGROV1 ovarian 64.8% | OVCAR-3 ovarian 96.3% | HS 578T breast 68.6% | NCI/ADR-RES ovarian 85.8%
active: A498 renal 6.18%

COc1cc(C2N=C(NNc3ccccc3)NC(C)=C2C(C)=O)ccc1O (stereo not given)
inactive: SK-MEL-2 melanoma 97.1% | EKVX NSCLC 79.3% | SN12C renal 95.5% | UO-31 renal 63.2% | TK-10 renal 149% | ACHN renal 63% | CAKI-1 renal 56.8% | A498 renal 105% | CCRF-CEM leukemia 101% | MOLT-4 leukemia 89.9% | SR leukemia 57.7% | RPMI-8226 leukemia 110% | OVCAR-8 ovarian 94.2% | OVCAR-5 ovarian 92.7% | OVCAR-4 ovarian 93% | SK-OV-3 ovarian 90.1% | IGROV1 ovarian 69.9% | OVCAR-3 ovarian 122% | HS 578T breast 108% | NCI/ADR-RES ovarian 87.8%

COc1ccc(Cn2cc3c(c2-c2cc(OC)c(OC)c(OC)c2)CCc2c(CN4CCCC4)noc2-3)cc1
active: A498 renal -1.61% | OVCAR-3 ovarian -16% | NCI/ADR-RES ovarian 9.19%
inactive: SK-MEL-2 melanoma 57.1% | EKVX NSCLC 38.1% | SN12C renal 36.6% | UO-31 renal 35.9% | TK-10 renal 69.6% | ACHN renal 45.7% | CAKI-1 renal 35.9% | CCRF-CEM leukemia 16.3% | MOLT-4 leukemia 18.3% | SR leukemia 29% | RPMI-8226 leukemia 21% | OVCAR-8 ovarian 42.5% | OVCAR-5 ovarian 27.9% | OVCAR-4 ovarian 55.2% | SK-OV-3 ovarian 41% | IGROV1 ovarian 29.9% | HS 578T breast 10.3%

CC1(C)CC[C@]2(C(=O)N3CCOCC3)CC[C@]3(C)C(=CC[C@@H]4[C@@]5(C)C/C(=C/c6ccccn6)C(=O)C(C)(C)[C@@H]5CC[C@]43C)[C@@H]2C1
active: A498 renal -3.14%
inactive: SK-MEL-2 melanoma 82.9% | EKVX NSCLC 56.1% | SN12C renal 67.7% | UO-31 renal 42% | TK-10 renal 70.2% | ACHN renal 76.9% | CAKI-1 renal 28.9% | CCRF-CEM leukemia 44.5% | MOLT-4 leukemia 25% | SR leukemia 22.5% | RPMI-8226 leukemia 15.9% | OVCAR-8 ovarian 77.9% | OVCAR-5 ovarian 88.4% | OVCAR-4 ovarian 36.1% | SK-OV-3 ovarian 108% | IGROV1 ovarian 65.3% | OVCAR-3 ovarian 70.2% | HS 578T breast 81.6% | NCI/ADR-RES ovarian 81.4%

COc1ccc(/C=N/NC(=O)c2cn(C3CC3)c3c(OC)c(N4CC5CCCNC5C4)c(F)cc3c2=O)cc1 (stereo not given)
inactive: SK-MEL-2 melanoma 107% | EKVX NSCLC 102% | SN12C renal 81% | UO-31 renal 62.4% | TK-10 renal 116% | ACHN renal 88.7% | CAKI-1 renal 82.9% | A498 renal 83.3% | CCRF-CEM leukemia 63.6% | MOLT-4 leukemia 60.4% | RPMI-8226 leukemia 64.2% | OVCAR-8 ovarian 94.8% | OVCAR-5 ovarian 97.5% | OVCAR-4 ovarian 87.9% | SK-OV-3 ovarian 102% | IGROV1 ovarian 75.3% | OVCAR-3 ovarian 83.1% | HS 578T breast 99.1% | NCI/ADR-RES ovarian 91%
active: SR leukemia -3.21%

CC(=O)N(C)C1CCc2c(sc(NC(=O)c3ccc(C(C)(C)C)cc3)c2C(N)=O)C1 (stereo not given)
active: SR leukemia 9.43%
inactive: SK-MEL-2 melanoma 103% | EKVX NSCLC 75.5% | SN12C renal 71.1% | UO-31 renal 89% | TK-10 renal 106% | ACHN renal 97.7% | CAKI-1 renal 64.8% | A498 renal 80% | CCRF-CEM leukemia 69.3% | MOLT-4 leukemia 75.2% | RPMI-8226 leukemia 81.2% | OVCAR-8 ovarian 73.8% | OVCAR-5 ovarian 78.9% | OVCAR-4 ovarian 41.7% | SK-OV-3 ovarian 108% | IGROV1 ovarian 100% | OVCAR-3 ovarian 83.7% | HS 578T breast 38.9% | NCI/ADR-RES ovarian 79.6%

CCO/C=N/C1=C(C#N)C(c2ccc(OC)cc2)c2sc3c(CC)cccc3c2O1 (stereo not given)
active: A498 renal 6.97% | OVCAR-3 ovarian -28.8%
inactive: SK-MEL-2 melanoma 41.4% | EKVX NSCLC 47.5% | SN12C renal 43.6% | UO-31 renal 48.1% | TK-10 renal 69.3% | ACHN renal 46.8% | CAKI-1 renal 50% | CCRF-CEM leukemia 22.4% | MOLT-4 leukemia 26.8% | SR leukemia 20.1% | RPMI-8226 leukemia 12.7% | OVCAR-8 ovarian 42.9% | OVCAR-5 ovarian 43.5% | OVCAR-4 ovarian 65% | SK-OV-3 ovarian 66.6% | IGROV1 ovarian 38.4% | HS 578T breast 18.2% | NCI/ADR-RES ovarian 10.3%

NS(=O)(=O)c1ccc(Nc2nc(N/N=C/CCc3ccccc3)nc(Nc3ccccc3)n2)cc1
inactive: SK-MEL-2 melanoma 105% | EKVX NSCLC 97.8% | SN12C renal 105% | UO-31 renal 84% | TK-10 renal 105% | ACHN renal 101% | CAKI-1 renal 96.9% | A498 renal 86.4% | CCRF-CEM leukemia 93.6% | MOLT-4 leukemia 101% | SR leukemia 91.5% | RPMI-8226 leukemia 101% | OVCAR-8 ovarian 104% | OVCAR-5 ovarian 103% | OVCAR-4 ovarian 104% | SK-OV-3 ovarian 104% | IGROV1 ovarian 106% | OVCAR-3 ovarian 117% | HS 578T breast 96.8% | NCI/ADR-RES ovarian 113%
